Data on 14 molecules can be found in PubChem BioAssay.

Active and inactive are the calls of the source.

Assay [1] deals with PRMT1 (protein arginine N-methyltransferase 1). Description: PRMT1 binders on small-molecule microarrays, primary screen, biochemical, small-molecule microarray, 635 nm fluorescence (AID 1088).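 Also: binding of Prmt1 protein to compounds spotted on small-molecule microarray slides.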 The conditions noted are these: small-molecule microarray binding, higher = more signal.
A short description of assay [2]: yeast growth modulation, basal conditions, primary screen, YJM789 clinical isolate, OD600, 24 h (AID 1089).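 Also: growth of clinical yeast isolate S. cerevisiae YJM 789 seeded 1000 cells per well; test concentration not given here.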 To be noted: S. cerevisiae YJM789 growth, higher = more signal, called active from +8 up or from −8 down.
Assay [3] in a line: fission yeast growth modulation, primary screen, strain 972, OD600, 24 h, no modulator (AID 1090).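 Also: basal condition with compound alone and no growth modifier present; test concentration not given here.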 The conditions noted are these: S. pombe 972 growth, higher = more signal, called active from +8 up or from −8 down.
Assay [4] can be described thus: S. cerevisiae growth modulation with rapamycin, primary screen, strain BY4716, OD600, 96 h (AID 1091). Also: test concentration not given here. The conditions noted are these: higher = more signal, called active from +8 up or from −8 down.
The target in assay [5] is Torsin-1A-interacting protein 2 (Homo sapiens) (UniProt Q8NFQ8). As to the kind of experiment: LULL1 binders on small-molecule microarray, primary screen, cell lysate, human LULL1 lysate, 635/667 nm fluorescence (AID 1092).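 Also: probe is lysate of COS7 cells overexpressing human LULL1; score merges per-feature 667 nm fluorescence with signal-to-noise.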 To be noted: hLULL1 lysate binding, 635 nm fluorescence, higher = more signal.
Assay [6] is described as follows: E. coli growth modulation, two-sided OD650, primary screen, E. coli filamentation project, strain DRC41, 24 h (AID 1093).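 Also: MC1000 strain lacking acrAB efflux and sulA so SOS filamentation is blocked; test concentration not given here.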 The conditions noted are these: OD650, 24 h, higher = more signal, called active from +8 up or from −8 down.
Assay [7] in a line: small-molecule microarray binders of probe aLefty2, primary screen, biochemical, biotinylated probe, 635/667 nm fluorescence (AID 1094).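 Also: score merges spot fluorescence near 667 nm with spot signal-to-noise ratio.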 To be noted: higher = more signal.
The test system of assay [8] is Noggin (protein binding on small-molecule microarray). As to the kind of experiment: Noggin binders on small-molecule microarray, primary screen, biochemical, 635/667 nm fluorescence (AID 1095).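 Also: score merges 667 nm feature fluorescence with signal to noise over triplicate slides.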 To be noted: 635 nm fluorescence, higher = more signal.
In assay [9] the target is Neurogenic locus notch homolog protein 3 (Homo sapiens) (UniProt Q9UM47). Description: NOTCH3 binders on small-molecule microarray, primary screen, biochemical, 635/667 nm fluorescence (AID 1096). The conditions noted are these: NOTCH3 binding, 635 nm fluorescence, higher = more signal.
Assay [10] is described as follows: small-molecule microarray binders of probe aEGFR, primary screen, biochemical, biotinylated probe, 635/667 nm fluorescence (AID 1097).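 Also: probe is a biotinylated anti-EGFR antibody binding compounds printed on slides; score combines fluorescence near 667 nm and signal to noise of each spot.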 To be noted: higher = more signal.

Chain of Neurogenic locus notch homolog protein 3 (Homo sapiens) (Q9UM47 whole entry, looked up): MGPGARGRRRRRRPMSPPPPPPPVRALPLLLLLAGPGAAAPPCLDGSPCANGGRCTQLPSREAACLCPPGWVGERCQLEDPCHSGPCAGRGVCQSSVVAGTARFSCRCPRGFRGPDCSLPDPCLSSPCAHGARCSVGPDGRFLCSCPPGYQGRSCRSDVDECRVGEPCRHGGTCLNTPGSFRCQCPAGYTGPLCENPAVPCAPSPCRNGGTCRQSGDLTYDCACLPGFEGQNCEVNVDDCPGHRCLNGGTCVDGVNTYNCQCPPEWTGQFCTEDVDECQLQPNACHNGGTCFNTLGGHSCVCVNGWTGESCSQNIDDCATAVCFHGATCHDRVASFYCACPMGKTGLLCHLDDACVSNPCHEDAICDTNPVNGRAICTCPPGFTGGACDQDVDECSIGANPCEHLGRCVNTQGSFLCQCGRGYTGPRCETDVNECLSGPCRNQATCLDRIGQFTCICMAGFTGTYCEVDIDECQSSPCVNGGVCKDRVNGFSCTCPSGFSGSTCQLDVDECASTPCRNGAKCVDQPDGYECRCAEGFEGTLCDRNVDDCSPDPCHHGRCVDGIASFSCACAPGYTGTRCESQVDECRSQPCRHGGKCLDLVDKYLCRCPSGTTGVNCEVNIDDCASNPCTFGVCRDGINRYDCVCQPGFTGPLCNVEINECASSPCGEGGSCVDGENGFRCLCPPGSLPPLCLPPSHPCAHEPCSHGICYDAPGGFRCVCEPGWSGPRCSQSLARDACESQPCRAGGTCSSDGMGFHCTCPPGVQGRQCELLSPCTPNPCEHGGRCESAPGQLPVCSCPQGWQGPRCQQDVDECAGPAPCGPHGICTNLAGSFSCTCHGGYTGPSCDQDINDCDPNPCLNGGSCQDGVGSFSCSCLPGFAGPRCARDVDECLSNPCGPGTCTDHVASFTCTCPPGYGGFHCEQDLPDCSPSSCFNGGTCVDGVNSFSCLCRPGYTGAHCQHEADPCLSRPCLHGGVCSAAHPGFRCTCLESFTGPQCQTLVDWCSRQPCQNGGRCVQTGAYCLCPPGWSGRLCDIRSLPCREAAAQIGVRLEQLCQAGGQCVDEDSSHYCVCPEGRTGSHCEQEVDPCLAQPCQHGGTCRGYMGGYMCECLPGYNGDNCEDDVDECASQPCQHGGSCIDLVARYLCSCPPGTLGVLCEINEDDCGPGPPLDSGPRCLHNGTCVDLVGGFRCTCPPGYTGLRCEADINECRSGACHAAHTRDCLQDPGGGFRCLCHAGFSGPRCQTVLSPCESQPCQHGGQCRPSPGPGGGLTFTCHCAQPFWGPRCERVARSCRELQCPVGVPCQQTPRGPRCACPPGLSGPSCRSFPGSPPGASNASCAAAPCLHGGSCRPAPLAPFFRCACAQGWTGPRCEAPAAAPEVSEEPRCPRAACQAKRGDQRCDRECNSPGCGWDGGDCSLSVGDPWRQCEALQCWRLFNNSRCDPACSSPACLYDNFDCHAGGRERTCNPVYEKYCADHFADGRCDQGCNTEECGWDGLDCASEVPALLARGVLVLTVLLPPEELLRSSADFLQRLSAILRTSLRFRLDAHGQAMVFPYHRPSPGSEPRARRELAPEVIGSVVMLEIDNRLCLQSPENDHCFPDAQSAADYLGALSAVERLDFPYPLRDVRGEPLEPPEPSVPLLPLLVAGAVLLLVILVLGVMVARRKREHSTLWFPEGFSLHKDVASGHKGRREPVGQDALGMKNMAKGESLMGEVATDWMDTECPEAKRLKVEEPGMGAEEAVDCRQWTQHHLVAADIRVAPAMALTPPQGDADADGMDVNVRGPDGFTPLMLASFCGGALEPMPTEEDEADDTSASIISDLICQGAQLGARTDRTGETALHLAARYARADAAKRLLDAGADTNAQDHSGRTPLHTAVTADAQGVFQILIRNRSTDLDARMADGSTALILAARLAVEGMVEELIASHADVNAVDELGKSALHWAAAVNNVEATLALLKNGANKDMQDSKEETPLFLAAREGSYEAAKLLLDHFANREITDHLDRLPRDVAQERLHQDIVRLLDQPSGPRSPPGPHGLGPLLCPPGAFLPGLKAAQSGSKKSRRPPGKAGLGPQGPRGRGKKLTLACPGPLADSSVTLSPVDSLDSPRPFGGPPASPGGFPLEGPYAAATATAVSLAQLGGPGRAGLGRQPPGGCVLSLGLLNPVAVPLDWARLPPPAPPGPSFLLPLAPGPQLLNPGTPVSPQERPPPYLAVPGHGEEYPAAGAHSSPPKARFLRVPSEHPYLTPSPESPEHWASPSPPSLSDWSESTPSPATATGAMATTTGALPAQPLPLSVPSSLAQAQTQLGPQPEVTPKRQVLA
Chain of Torsin-1A-interacting protein 2 (Homo sapiens) (Q8NFQ8 whole entry, looked up): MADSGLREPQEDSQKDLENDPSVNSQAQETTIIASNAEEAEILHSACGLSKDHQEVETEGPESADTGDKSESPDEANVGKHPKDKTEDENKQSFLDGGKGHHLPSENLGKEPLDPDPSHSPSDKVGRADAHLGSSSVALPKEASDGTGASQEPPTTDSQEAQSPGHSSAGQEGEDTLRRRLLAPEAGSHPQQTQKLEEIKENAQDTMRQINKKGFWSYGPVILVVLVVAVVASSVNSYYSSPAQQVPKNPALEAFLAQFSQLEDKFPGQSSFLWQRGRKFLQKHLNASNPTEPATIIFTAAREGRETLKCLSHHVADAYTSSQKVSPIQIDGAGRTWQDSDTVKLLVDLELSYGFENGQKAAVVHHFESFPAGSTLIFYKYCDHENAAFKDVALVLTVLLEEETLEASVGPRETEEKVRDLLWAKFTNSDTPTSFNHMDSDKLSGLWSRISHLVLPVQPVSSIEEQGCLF

Consider `C=CCNC(=O)[C@@H]1[C@H]2C(=O)O[C@H](c3ccccc3)[C@H](c3ccccc3)N2[C@H](c2ccccc2OCCO)[C@@]12C(=O)N(C(=O)OCCOC)c1ccc(C#CCNC(N)=O)cc12`, for which the composite z-score stood at 1.46 in assay [1]; 2.85 in assay [5]; 0.0395 in assay [7]; 0.61 in assay [8]; 1.12 in assay [9]; 0.0149 in assay [10]. Further, the z-score in assay [2] was 1.11 (inactive); in assay [3], 0.731 (inactive); in [4], 2.72 (inactive); in [6] it was -0.395 (inactive).
Take `COc1ccc([Si](C)(C)[C@H]2[C@H](CCO)O[C@@]3(C(=O)N(Cc4ccc(N5C(=O)COc6ccccc65)cc4)c4ccccc43)[C@@H]2C)cc1`: the composite z-score in assay [1] is 1.06; in [5], 1.31; in [7], -0.0796; in [8], -0.6; in assay [9] it was -0.0154; in assay [10] it was -0.222. Moreover, the z-score is 0.223 (inactive) in assay [2], -0.379 (inactive) in assay [3], 25.3 (active) in assay [4] and -0.132 (inactive) in [6].
Regarding `COc1ccc(C(=O)O[C@H]2CC[C@]3(C)C4=C(CCC3C2(C)C)[C@]2(C)CC[C@H]([C@H](C)CCCC(C)C)[C@@]2(C)CC4)cc1` (stereo not given in full), the composite z-score in [1] is 0.193; in assay [5], -0.445; in assay [7], -0.0561; in assay [8], 0.546; in assay [9], 0.947; in assay [10] it was -0.0828. In addition, the z-score in [2] is -0.292 (inactive); in assay [3] it was -1.52 (inactive); in assay [4], -0.262 (inactive); in assay [6] it was 1.71 (inactive).
For `CCOC(=O)C[C@H]1[C@H](OC(=O)c2cc3ccccc3oc2=O)[C@@H](NC(=O)Cc2ccc(OC)cc2)c2cc(OCCCO)ccc2N1C(=O)c1ccccc1`, the composite z-score is 0.242 in assay [1]; 1.08 in assay [5]; -0.139 in assay [7]; 0.558 in assay [8]; 0.0769 in assay [9]; -0.0174 in assay [10]. Further, the z-score in [2] was -0.0987 (inactive); in assay [3] it was -0.507 (inactive); in assay [4] it was 0.279 (inactive); in assay [6], 0.201 (inactive).
With `CN1C(=O)C2C=CC(C(O)Cc3ccccc3)N(Nc3ccccc3)C2C1=O` (stereo not given), the composite z-score in [1] was 0.0459; in assay [5], 3.43; in assay [7], 0.126; in [8] it was 0.129; in assay [9] it was 0.297; in [10] it was -0.071. Besides, the z-score in assay [2] was 0.398 (inactive); in assay [3] it was 0.0113 (inactive); in assay [4] it was -0.0322 (inactive); in assay [6], -1.05 (inactive).
For the molecule `O=C(O)[C@@]1(CCS(=O)(=O)c2ccccc2)COC(c2ccc(OCCCO)cc2)=N1`, the composite z-score in [1] is -0.16; in [5], 2.76; in [7], 0.188; in assay [8], -0.754; in assay [9] it was -0.395; in assay [10], -0.0828. Moreover, the z-score was 0.608 (inactive) in assay [2], -2.3 (inactive) in assay [3], -0.717 (inactive) in assay [4] and -0.16 (inactive) in assay [6].
`COc1ccc(CCNC(=O)[C@@]2(Sc3ccc(C)cc3)CC(=O)N(C3CCCCC3)[C@@H]2c2ccc(CO)cc2I)cc1`: the composite z-score in [1] was 1.42; in assay [5] it was 2.71; in assay [7], -0.0823; in [8] it was 0.53; in assay [9] it was 1.1; in [10], 0.0414. Also, the z-score in assay [2] was -1.11 (inactive); in assay [3] it was 0.0408 (inactive); in assay [4], 0.766 (inactive); in assay [6] it was -0.0209 (inactive).
`CCOC(=O)C[C@H]1[C@H](OC(=O)c2ccc(C(=O)c3ccccc3)cc2)[C@@H](NC(=O)c2ccc(-c3ccccc3)cc2)c2cc(OCCCO)ccc2N1C(=O)c1ccccc1`: the composite z-score is 1.36 in assay [1]; 1.45 in assay [5]; -0.221 in assay [7]; 0.421 in assay [8]; 1.03 in assay [9]; 0.0911 in [10]. For the same molecule, the z-score in assay [2] was -0.575 (inactive); in assay [3] it was -0.34 (inactive); in assay [4], -0.169 (inactive); in assay [6], -0.83 (inactive).
`COC(=O)[C@@]1(Cc2ccc(F)cc2)[C@H]2c3cc(C(=O)N(C)C)n(CC4CC4)c3C[C@H]2CN1C(=O)c1ccccc1`: the composite z-score in assay [1] turned out to be 1.45; in assay [5], 3.57; in [7] it was 1.41; in assay [8], 0.506; in [9], 1.06; in [10] it was 0.973. The z-score in assay [2] was 0.712 (inactive); in assay [3], 0.877 (inactive); in assay [4], 2.49 (inactive); in assay [6] it was -0.334 (inactive).
With `O=C(NCc1ccc(F)cc1)[C@H]1C[C@H]2C(=O)N[C@@H](Cc3ccccc3)C(=O)N2[C@H]1c1ccc(O)cc1`, the composite z-score in assay [1] is 0.53; in [5], 2.34; in assay [7], -0.118; in assay [8], 0.223; in [9], -0.75; in assay [10], -0.268. Also, the z-score in assay [2] is 0.839 (inactive); in assay [3], 0.247 (inactive); in assay [4], 2.14 (inactive); in [6], 0.675 (inactive).
Regarding `[N-]=[N+]=NCc1ccccc1[C@H]1OC(c2ccc(OCCCO)cc2)=N[C@@]1(Cc1ccccc1)C(=O)NCc1ccccc1`, the composite z-score in [1] came out at 1.48; in [5], 2.86; in assay [7], 0.151; in assay [8], 0.177; in assay [9], 1.12; in assay [10], 0.411. Also, the z-score in assay [2] is -1.9 (inactive); in [3], -0.0354 (inactive); in assay [4], 6.58 (inactive); in [6] it was 0.84 (inactive).
In the case of `CC(CO)N1C(=O)[C@@H]2C3C(=O)OCCC/C=C\[C@H]3OC23C=CCN(c2ccc4ccccc4c2)C(=O)[C@@H]13` (stereo not given in full), the composite z-score in assay [1] is 0.0691; in assay [5] it was -0.504; in assay [7], -0.0516; in assay [8], -0.871; in assay [9] it was -0.341; in [10] it was -0.18. The z-score in assay [2] is -0.531 (inactive); in assay [3], -0.743 (inactive); in assay [4] it was -0.0295 (inactive); in assay [6], 0.0095 (inactive).
In the case of `COc1cc2c(cc1O)C=[N+](Cc1cccc(OC(F)(F)F)c1)CC2`, the composite z-score was 0.224 in [1]; 0.319 in assay [5]; -0.103 in assay [7]; -0.0304 in [8]; -0.0987 in [9]; -0.171 in [10]. The z-score in assay [2] was -1.65 (inactive); in [3] it was -3.24 (inactive); in [4], -1.98 (inactive); in assay [6], -1.31 (inactive).
Consider `O=C1NC(=O)C2C1C=CC(C(O)c1ccccc1)N2Nc1ccc(Cl)cc1Cl` (stereo not given), for which the composite z-score in assay [1] worked out at 1.56; in [5], 3.74; in [7], 0.0847; in assay [8], 0.385; in assay [9], 1.12; in assay [10], 0.063. In addition, the z-score is -25.6 (active) in assay [2], -4.35 (inactive) in assay [3], -1.48 (inactive) in assay [4] and -1.8 (inactive) in assay [6].
